Vc quorum ag: inducers of Vibrio cholerae quorum light production without autoinducers, primary screen, BH1578 luxS cqsA deficient, single point. actives 0.16% (n = 350,000). V. cholerae BH1578 lux reporter, luminescence, 6 h. activation, % at 18.7 µM. AID 588436, 2011; in the data active = activation mostly above about 9.7%, no sharp cut-off; inconclusive = no clear call, values can overlap the other calls; inactive = mostly below about 3.7%
BoNT-F LC inh: BoNT/F light chain protease inhibitors, primary screen, biochemical, flow cytometry, MLPCN library | Botulinum neurotoxin type F light chain protease (Clostridium botulinum) | Multiplex microsphere protease cleavage assay | inhibition, % at 10 µM | actives 0.22% (n = 360,000) | AID 588497, 2011; in the data active = inhibition above about 35%, passing the limit was not always enough; inconclusive = no clear call, values can overlap the other calls; note: plate controls were buffer without enzyme for full effect and enzyme alone for no effect
BoNT A protease: BoNT/A light chain protease inhibitors, primary screen, biochemical, flow cytometry, MLPCN library; multiplex microsphere protease substrate cleavage; actives 0.17% (n = 360,000); Botulinum neurotoxin type A light chain protease (Clostridium botulinum A str. ATCC 3502); inhibition, % at 10 µM; note: plate controls were buffer without enzyme for full effect and enzyme alone for no effect
Anthrax LF inh2: Bacillus anthracis LF protease inhibitors, primary screen, biochemical, multiplex microsphere, MLPCN library; inhibition, % at 10 µM; Lethal factor (Bacillus anthracis), P15917; actives 0.12% (n = 360,000); multiplex microsphere protease cleavage assay; note: plate controls were buffer without enzyme for full effect and enzyme alone for no effect
BJeLR viability: MLPCN primary cell-based screen for lethality selective to Ras in HRASV12 cells | BJeLR (HRASV12) viability, CellTiter-Glo ATP luminescence, 48 h | inhibition, % (concentration not given with the values) | actives 0.17% (n = 300,000); in the data active = inhibition above about 50%; inconclusive = no clear call, values can overlap the other calls
Autofluor counter: compound fluorescence in toxin protease inhibitor counterscreen; compound autofluorescence counterscreen, microsphere flow cytometry; hits give high values; actives 3.1% (n = 360,000); AID 624483; fluorescence intensity (concentration not given with the values); in the data active = fluorescence intensity above about 16000; inconclusive = no clear call, values can overlap the other calls
An asterisk follows results filed as active; i = inactive; ? = inconclusive; · = no result shown. This is a sample that favours compounds with a hit; in the whole collection about 3.7% have one here. Cut-off read from the data, not from the text of the source, unless noted: active = inhibition above about 30%; inconclusive = no clear call, values can overlap the other calls; inactive = below that.

SMILES	Vc quorum ag	BoNT-F LC inh	BoNT A protease	Anthrax LF inh2	BJeLR viability	Autofluor counter
CCn1c(SCC(=O)C(C)(C)C)nnc1-c1ccccn1	i	-6	-1	2	-5	5314
CC(=O)NC(C)C(c1cccs1)N1CCN(c2ccccc2)CC1 (configuration not stated)	i	1	?	-2	-8	16460*
O=C1/C(=C/c2ccncc2)CCC/C1=C\c1ccncc1	0	-6	0	2	68*	4297
CN(Cc1cn(Cc2cccc(C(F)(F)F)c2)nn1)C1CN(Cc2cn(Cc3cccc(C(F)(F)F)c3)nn2)S(=O)(=O)C1 (configuration not stated)	·	-1	0	0	·	6320
CCOC(=O)N1CCN(S(=O)(=O)c2ccc(F)c(C(=O)Nc3cc(C)cc(C)c3)c2)CC1	2	3	2	-3	-7	22579*
COc1cc2nc(C3CC3)n(NC(=O)c3ccc(Cl)cc3)c(=O)c2cc1OC	0	17	1	-5	·	10786
COc1ccc(Cl)cc1N/C(N)=N/c1nc(CSc2ccc(C)cc2)cc(=O)[nH]1	i	-2	1	-1	1	23248*
COc1ccc(C(C)(O)c2nc(-c3ccccc3C)cs2)cc1 (configuration not stated)	0	-8	0	-4	·	3624
CCc1nc2ccc(C(=O)NCCNC(C)=O)cn2c1N(C)CCCc1ccccc1	-1	-4	0	-10	·	4205
COc1ccc(NC(=O)CN2CCC(NC(=O)C3CCCCC3)CC2)cc1	i	-2	0	-1	-2	23189*
CC(C)OC(=O)c1cccnc1SCC(=O)N(C)c1ccccc1	i	4	-1	3	1	8409
COc1cccc(-c2nnc3n2N=C(c2cccc(Br)c2)CS3)c1	1	-5	?	0	6	20881*
CCOC(=O)c1c(-c2ccccc2)nc2cc(C)ccn12	0	-2	0	-8	-10	4233
CCN(CC)S(=O)(=O)c1cc(F)ccc1OC	i	-6	0	-4	·	3909
Cc1cc(C)nc(SCc2cc(=O)c(OC(=O)c3cccc([N+](=O)[O-])c3)co2)n1	-1	33	4	1	-4	7578
CCCCN(CCCNC(=O)c1c(C)cc(=O)oc1C)c1ccccc1	0	0	-1	-3	-1	22469*
Nc1c(-c2ccccc2)n[nH]c1-c1ccccc1	i	-5	?	-2	3	23500*
CCCCN(CC)c1nc(N)c(C#N)c(CC#N)c1C#N	i	3	0	-7	-23	10159
CCCSc1cc(=O)n(-c2ccccc2)nc1C(=O)O	0	-1	0	-1	-3	1895
O=C(Nc1ccccc1)c1cc(C2CCCCN2C(=O)c2cccs2)on1 (configuration not stated)	-3	-5	0	-2	·	3050
CCNC(=S)NNC(=O)c1cc(-c2cc(C)ccc2C)nc2ccccc12	0	3	1	-1	-5	19654*
Cc1occc1-c1n[nH]c(=S)n1CC(C)C	i	-2	-3	-2	1	23617*
C=CCn1c(CCNC(=O)c2cccs2)nnc1SCC(=O)c1ccc(Br)cc1	i	0	-1	1	4	20927*
Cc1ccc(S(=O)(=O)N[C@H](C(=O)NC2CCC(C)CC2)C(C)C)cc1 (some centres not stated)	0	-4	0	-1	·	4245
Cc1ccc(S(=O)(=O)NCC(=O)N(CC(=O)NCc2ccco2)Cc2cccs2)cc1	0	-3	-1	-2	6	20378*
SMILES	Vc quorum ag	BoNT-F LC inh	BoNT A protease	Anthrax LF inh2	BJeLR viability	Autofluor counter
CCC(=O)c1ccc(OCC(O)CN2CCN(c3ccc(F)cc3)CC2)cc1 (configuration not stated)	i	5	3	-2	2	19445*
COc1ccc(C2(CNC(=O)c3ccc(OC)c([N+](=O)[O-])c3)CCOCC2)cc1OC	i	4	?	0	-11	21598*
O=C1NC[C@@H](CCCCN2CCN(CC3CCCCC3)C(=O)C2=O)N(CCC2CCCCC2)C1=O	·	-6	0	4	·	5225
Cc1noc(C)c1C(=O)N1CCC1(C)C(=O)NS(=O)(=O)c1ccccc1Cl (configuration not stated)	i	-3	0	-5	·	3972
Cc1cc2cc(CN(Cc3ccco3)S(=O)(=O)c3c(C)ccc4nsnc34)c(=O)[nH]c2cc1C	i	-2	?	1	-3	20470*
Nc1cc(Br)c(N)c(Br)c1	-2	-9	-2	-2	11	24247*
COc1ccc(C(=O)COC(=O)c2cc(=O)c3ccccc3o2)c(OC)c1	-1	-8	-1	-1	·	3238
Cc1cc(C)cc(NC(=O)C2CCCN(c3nccc(C)n3)C2)c1 (configuration not stated)	i	1	0	-4	-4	16127*
CCOC(=O)c1c(CN2CCCCC2C)oc2ccc(OC)cc12 (configuration not stated)	0	-3	-2	-1	14	22711*
CCc1c(C)[nH]n(-c2ccc(Oc3ccccc3)c(S(=O)(=O)O)c2)c1=O	-3	-2	?	-1	·	22582*
COc1ccc(-n2c(/C=C(\C)O)nc(=O)c3c(C)cc(C)nc32)cc1	-4	1	1	1	4	22184*
Cc1cc(C)c(C)c(S(=O)(=O)N2CCNC(=O)C2)c1C	-1	-4	0	1	·	2920
N#C/C(=C/c1ccc(N2CCCCCC2)o1)c1cccc(F)c1	i	2	4	-1	8	28830*
COc1cccc(N2CCN(Cc3cccc(Cl)c3)CC2)c1	i	-6	?	-5	15	24340*
Cc1ccc2nc(-c3cccc(NC(=O)c4ccc5c(c4)OCCO5)c3)oc2c1	1	-4	?	-5	6	21708*
CC(C)c1ccc(NC(=S)NCc2cccs2)cc1	i	-6	-4	-2	-7	21787*
CCCCN1C(=O)C(CC(=O)NCC2CCCCC2)CC(C(=O)N2CCCCCC2)=C1C (configuration not stated)	·	-3	0	-2	·	5804
C[C@H]1CCCCO[C@H](CN(C)Cc2ccc(C(=O)O)cc2)[C@@H](C)CN([C@@H](C)CO)C(=O)c2cc(NS(=O)(=O)c3cn(C)cn3)ccc2O1	i	0	0	2	·	3841
CCOC(=O)CC(=O)CSc1nc(N)c(C#N)c(-c2ccc(Cl)cc2)c1C#N	i	-4	-2	-4	0	16851*
CN1/C(=C\C(=S)NC(=O)c2ccccc2Cl)C(C)(C)c2ccccc21	i	2	38*	18	-8	4289
CCc1c(C(=O)Nc2ncn(Cc3cccc(C)c3)n2)csc1C	0	0	?	-6	5	16518*

From PubChem
